Assay results from PubChem BioAssay (NCI).
About 79,000 compounds went through this panel and 15% of them were active in at least one assay; those are over-represented in the sample as a whole. Cut-off read from the data, not from the text of the source: active = growth inhibition above about 70%; inactive = the rest.

Tests used:
[1] = NCI Yeast Anticancer Drug Screen. Data for the rad50 strain (AID 155);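 note: 0% = growth of vehicle-only cultures of the same strain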; settings: S. cerevisiae rad50 strain growth inhibition; at 50.0 µM; active compounds read high
Method in brief: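 Relative growth inhibition (compound vs vehicle) was measured in yeast with a defined repair-gene alteration.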

[2] = NCI Yeast Anticancer Drug Screen. Data for the mec2-1 strain (AID 157); settings: S. cerevisiae mec2-1 strain, at 50.0 µM, active compounds read high
Method in brief: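 mec2-1 yeast strain, carrying an alteration in DNA damage repair or cell cycle control, was exposed to compounds; growth inhibition was measured relative to vehicle-treated controls.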

[3] = NCI Yeast Anticancer Drug Screen. Data for the sgs1 mgt1 strain (AID 161);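 note: 0% = growth of cultures given vehicle only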; settings: S. cerevisiae sgs1 mgt1 strain, at 50.0 µM, active compounds read high
Method in brief: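 Compounds are added to genetically altered yeast, and growth is compared with cultures given vehicle alone to give percent inhibition.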

[4] = NCI Yeast Anticancer Drug Screen. Data for the cln2 rad14 strain (AID 165);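 note: 0% = growth equal to vehicle treated cultures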; settings: S. cerevisiae cln2 rad14 strain, at 50.0 µM, active compounds read high
Method in brief: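 Yeast carrying cln2 and rad14 alterations (cell cycle control and DNA damage repair) were exposed to compounds. Growth inhibition was measured against vehicle-treated controls.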

[5] = NCI Yeast Anticancer Drug Screen. Data for the bub3 strain (AID 167); settings: S. cerevisiae bub3 mutant strain, at 50.0 µM, active compounds read high
Method in brief: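 Screening used yeast with an engineered genetic alteration affecting cell cycle control. Compound-exposed cultures were compared with vehicle cultures, and reduced growth was taken as inhibition.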

[6] = NCI Yeast Anticancer Drug Screen. Data for the mlh1 rad18 strain (AID 175); settings: S. cerevisiae mlh1 rad18 strain growth inhibition; at 50.0 µM; active compounds read high
Method in brief: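 Growth inhibition of the yeast strain was measured after compound exposure and expressed relative to vehicle-treated controls. The strain carries defined defects in DNA damage repair.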

Measured: growth inhibition

CN(C)/N=N/c1nc2c(c(=O)n(C)c(=O)n2C)n1CC(O)CO (centres undefined)
inactive: [1] 11.4% | [2] 29% | [3] 22.1% | [4] -2.85% | [5] 2% | [6] 27.1%

Cc1ccc(S(=O)(=O)N2CCC(N)=N2)cc1
inactive: [1] 4.8% | [2] -6.7% | [3] -3.75% | [4] -18.4% | [5] 0.45% | [6] -4.85%

CC(C)CCOC(=O)NC(Nc1ccc(F)cc1)(C(F)(F)F)C(F)(F)F
inactive: [1] -10.6% | [2] -15.9% | [3] -40.5% | [4] -13.3% | [5] -5.2% | [6] -25.9%

COc1ccc(NC2C(=O)C3(C)CCC2C3(C)C)cc1 (centres undefined)
inactive: [1] -17.2% | [2] -10.9% | [3] -8.25% | [4] -49.3% | [5] 12.2% | [6] -41.1%

CCn1c(S)c(N=NC(=S)c2ccc3ccccc3n2)c2ccccc21
inactive: [1] 46% | [2] 18.9% | [3] 27.8% | [4] 23.4% | [5] 17.4% | [6] 11.5%

C=CC[Si](CC=C)(CC=C)OCC
inactive: [1] 22.5% | [2] -17.6% | [3] 4.05% | [4] 7% | [5] -6% | [6] 17.4%

Cc1nc(N)nc(C)c1N=Nc1ccccc1Br
inactive: [1] 2% | [2] 3.75% | [3] 2.35% | [4] -42.2% | [5] 5.35% | [6] -6.25%

O=C(NNC(=O)OCc1ccccc1)OCc1ccccc1
inactive: [1] 23.9% | [2] -2.75% | [3] 1.3% | [4] -34.2% | [5] 11.5% | [6] 18.1%

O=C(COc1ccc(Cl)c(Cl)c1)NCc1ccc(Cl)cc1
inactive: [1] 7.35% | [2] 13.2% | [3] 0.1% | [4] 5.3% | [5] 29.3% | [6] 49.5%

O=C1CCCC2=C1C(c1ccccc1)/C(=N/O)O2 (centres undefined)
inactive: [1] 14.6% | [2] -11.2% | [3] -4.45% | [4] -12.1% | [5] 8% | [6] 16.1%

O=C1OC(=O)C2C3C=CC(C4C=C(C5CC5)C43)C12 (centres undefined)
inactive: [1] 9.8% | [2] -4.05% | [3] -4.1% | [4] -22.9% | [5] -5.5% | [6] 5.2%

N#CNc1c2ccccc2nc2ccccc12
inactive: [1] -12.1% | [2] 1.05% | [3] -16.6% | [4] 2.85% | [5] 6.5% | [6] -4.75%

O=C(/C=C/C(=O)NCCc1ccccc1)NCCc1ccccc1
inactive: [1] -13.4% | [2] 0.85% | [3] 9.15% | [4] -7.45% | [5] 46.4% | [6] 17.4%

Nc1nc(Sc2ccccn2)ccc1[N+](=O)[O-]
inactive: [1] 0.25% | [2] -12.8% | [3] -2.1% | [4] -27.1% | [5] -12.1% | [6] -6.45%

CC(=O)c1cc2ccccc2n(O)c1=N
inactive: [1] -32.9% | [2] -10.8% | [3] -24% | [4] 17.1% | [5] -15.2% | [6] -17.3%

O=C1CCSC(=S)N1c1ccccc1
inactive: [1] 38.2% | [2] 4.8% | [3] 23.8% | [4] -32.2% | [5] -5.4% | [6] 27.1%

CCN(CC)CCOC(=O)Cc1ccccc1
inactive: [1] -8.9% | [2] -12.7% | [3] 19.9% | [4] 7.65% | [5] 6.5% | [6] 0.9%

CCOC(=O)/C=C/C=C(\OCC)C1CCC2C3CC=C4CC(OC(C)=O)CCC4(C)C3CCC12C (centres undefined)
inactive: [1] -4% | [2] -0.35% | [3] 23.1% | [4] 19.4% | [5] -3.3% | [6] -2.55%

C(=C\c1nc2ccccc2nc1/C=C/c1ccccc1)/c1ccccc1
inactive: [1] -25.9% | [2] -9.4% | [3] -13.8% | [4] -12.3% | [5] 2.7% | [6] 9.45%
